Screens: PubChem BioAssay, National Center for Advancing Translational Sciences (NCATS)
Pf growth 48h: Primary qHTS for delayed death inhibitors of the malarial parasite plastid, 48 hour incubation. P. falciparum luciferase growth in erythrocytes, 48 h. Potency, µM (titrated, usually from 28.7 µM), for inactives: top-dose activity change, negative = inhibition, hits mostly inhibitors. 5.9% of 310,000 active. AID 504832, 2011; note: potency is the fitted concentration of half-maximal effect; % is set by controls: 0 for no effect and ±100 for the full control effect
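Here the parasites carry a stable luciferase gene and grow inside erythrocytes in Albumax-based RPMI medium with compound for one erythrocytic cycle. Activity is scored as loss of luminescent signal.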
HCMV inh: qHTS Assay for inhibitors of the human cytomegalovirus (HCMV); HFF cells, HCMV-luciferase reporter, 72 h; stronger effect = lower value; activity change, negative = inhibition, % at 57.5 µM; 4.5% of 410,000 active; AID 1259415, 2018; in the data active = activity change below about -60%; inconclusive = no clear call, values can overlap the other calls; inactive = above about -39%; note: % is set by controls: 0 for no effect and ±100 for the full control effect
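Inhibition of viral replication was scored as loss of reporter luminescence in HFFs infected with HCMV-luciferase (MOI 1 PFU/cell) for 72 h; compounds tested at 2 doses, normalized to buffer and Salinomycin controls.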
Cycloheximide cs: Cycloheximide Counterscreen for Small Molecule Inhibitors of Shiga Toxin; cell reporter, cycloheximide protein synthesis inhibition counterscreen; max response, %; 12% of 300,000 active; in the data active = max response mostly above about 13%, no sharp cut-off; inactive = mostly below about 14%; note: read at 38.3 µM for the half of the compounds with a filed dose; 0% is about no effect
Pf growth 96h: Primary qHTS for delayed death inhibitors of the malarial parasite plastid, 96 hour incubation; P. falciparum luciferase reporter growth, 96 h; Potency, µM (doses to about 28.7 µM), without a hit: top-dose activity change, negative = inhibition, hits mostly inhibitors; 6.9% of 320,000 active; AID 504834, 2011; note: potency is the fitted concentration of half-maximal effect; % is set by controls: 0 for no effect and ±100 for the full control effect
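Cell-based qHTS: luciferase-tagged P. falciparum in erythrocytes (2% hematocrit, 0.05% parasitemia final) incubated with compounds for 96 hours, 37 C, 5% CO2; luciferase detection reagent then added and luminescence measured.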
Shiga toxin inh: A qHTS for Small Molecule Inhibitors of Shiga Toxin; Vero cells, Shiga toxin protein synthesis inhibition reporter; inhibition, % at 38.7 µM; 9.2% of 290,000 active; AID 2315, 2010; in the data active = inhibition mostly above about 28%, no sharp cut-off; inactive = mostly below about 43%; note: 0% is about no effect
Starred values were filed as active, the others as inactive; [ ] = dose if it differs, or a comment. Only some compounds are listed: those with a hit (about 20% of all), similar ones and a draw of the others. Unless noted, calls come from the whole dose curve; as a rule, active = well fitted inhibition curve with a large enough effect; inconclusive = small, poorly fitted or top-dose-only effect, or another doubt; inactive = no such curve, though single readings can be large or run the other way.

How did Cc1ccc(S(=O)(=O)N(C)c2ccc(OCC(=O)Nc3cccc(-n4cnnn4)c3C)cc2)cc1 do in these assays?
Pf growth 48h: inconclusive; HCMV inh: -23; Cycloheximide cs: -1; Pf growth 96h: -22%; Shiga toxin inh: -5

What do the screens show for `COc1ccc([C@H]2CC(=O)C[C@@H](CCn3cc(-c4ccc(F)cc4)nn3)O2)cc1`?
HCMV inh: -15

How did CCCCN(C(=O)CCCc1nc2ccccc2c(=O)[nH]1)c1c(N)n(CC(C)C)c(=O)[nH]c1=O do in these assays?
Pf growth 48h: -13%; HCMV inh: 0; Pf growth 96h: -24%

Results for C=CCn1c(C)cc(C(=O)CSc2nc3ccccc3c(=O)[nH]2)c1C ?
Pf growth 48h: -40%; HCMV inh: -37; Cycloheximide cs: 63*; Pf growth 96h: inconclusive; Shiga toxin inh: 90*

Results for COCc1cc(N2CCN(C(=O)OC(C)(C)C)C[C@H]2C)ccc1N1CC[C@@H](O)C1 ?
HCMV inh: -20

Results for Cc1cc(C)cc(-n2c(C)cc(/C=N/NC(=O)c3cccc([N+](=O)[O-])c3C)c2C)c1 ?
HCMV inh: -20; Cycloheximide cs: 4; Pf growth 96h: 12µM*; Shiga toxin inh: -14

Results for COc1ccc(CNc2nc3ccccc3n2CCN2CCCCC2)cc1 ?
Pf growth 48h: -30%[5.75 µM]; HCMV inh: -7; Cycloheximide cs: -3; Pf growth 96h: inconclusive; Shiga toxin inh: -1

How did CN(C)c1ccc(/C=N/NC(=O)c2cnc3ccccc3c2)cc1 do in these assays?
Pf growth 48h: inconclusive; HCMV inh: inconclusive; Cycloheximide cs: 0; Pf growth 96h: inconclusive; Shiga toxin inh: 4

Results for CN1/C(=C\C=Nc2cc(S(=O)(=O)N3CCOCC3)ccc2N2CCOCC2)C(C)(C)c2ccccc21 ?
Pf growth 48h: -25%; HCMV inh: inconclusive; Cycloheximide cs: -7; Pf growth 96h: 8.3µM*; Shiga toxin inh: -12

What do the screens show for `O=C(Nc1ccc(Cn2cccn2)cc1)c1ccc(COc2ccccc2Br)cc1`?
Pf growth 48h: -30%; HCMV inh: -83*; Cycloheximide cs: 13; Pf growth 96h: 12µM*; Shiga toxin inh: 51

What do the screens show for `Cn1c2cc(Br)sc2c2cnn(Cc3c(F)cccc3Cl)c(=O)c21`?
Pf growth 48h: 3%; HCMV inh: 18; Pf growth 96h: 28%

What do the screens show for `CCOC(=O)N1CCN(C(=O)c2ccc3nc(N4CCCCC4)sc3c2)CC1`?
Pf growth 48h: -3%; HCMV inh: 11; Cycloheximide cs: 14*; Pf growth 96h: 10µM*; Shiga toxin inh: 18

Results for BrC(/C=N/N1CCN(Cc2ccccc2)CC1)=C/c1ccccc1 ?
Pf growth 48h: -20%; HCMV inh: inconclusive; Cycloheximide cs: 8; Pf growth 96h: 5%; Shiga toxin inh: 21

How did COc1ccc(NC(=O)c2cccnc2NCCc2ccccc2)cc1 do in these assays?
Pf growth 48h: inconclusive; HCMV inh: 3; Cycloheximide cs: 8; Pf growth 96h: 1.5µM*; Shiga toxin inh: 8

How did C#CCOCCOCCOCCNc1nc(N2CCN(C(=O)Cn3cc(CCO)nn3)CC2)nc(N2CCN(C(=O)[C@H]([C@@H](C)CC)n3cc(CCCN=C(N)N)nn3)CC2)n1 do in these assays?
HCMV inh: -17

Results for COCCn1c(C)cc(C(=O)COc2nc3ccccc3nc2C)c1C ?
Pf growth 48h: -15%; HCMV inh: -86*; Cycloheximide cs: 1; Pf growth 96h: inconclusive; Shiga toxin inh: 1

How did Cc1cc(NC(=O)c2cc(C)on2)no1 do in these assays?
Pf growth 48h: 17%; HCMV inh: -8; Cycloheximide cs: 8.4*; Shiga toxin inh: 37

What do the screens show for `Cc1nn(C)c2c1c(-c1ccccc1)cc(=O)n2CC(=O)Nc1ccccc1C(F)(F)F`?
HCMV inh: 0

Results for O=c1[nH]c2ccccc2nc1-c1ccccc1 ?
Pf growth 48h: 53%; HCMV inh: -25; Cycloheximide cs: 26*; Pf growth 96h: 55%; Shiga toxin inh: 50*

What do the screens show for `CCOC(=O)N1C(C)CN(/[N+]([O-])=N/Oc2ccc([N+](=O)[O-])cc2[N+](=O)[O-])CC1C` (configuration not stated)?
Cycloheximide cs: 7; Shiga toxin inh: 32

How did COc1ccc(CC(=O)Nc2nc(OCCN3CCCC3=O)cnc2-c2cccc(C(F)(F)F)c2)cc1 do in these assays?
HCMV inh: 19

Results for Cc1ccc(NC2CCCN(C(=O)c3ccoc3C)C2)cc1C (configuration not stated) ?
Pf growth 48h: 0%; HCMV inh: 31; Cycloheximide cs: 2; Pf growth 96h: inconclusive; Shiga toxin inh: -4

What do the screens show for `CC(C)C(C)NC(=O)COc1ccc(Sc2ccc(OCC(=O)NC(C)C(C)C)cc2)cc1` (configuration not stated)?
Pf growth 48h: inconclusive; HCMV inh: -88*; Cycloheximide cs: 3; Pf growth 96h: inconclusive; Shiga toxin inh: 23

What do the screens show for `Cc1cccc(C(=O)Nc2ccc(NC(=O)c3ccccc3)cc2)c1`?
Pf growth 48h: 2%; HCMV inh: 29; Cycloheximide cs: 3; Pf growth 96h: 8%

What do the screens show for `Cc1oc2ccc(OCc3ccc(Cl)cc3)cc2c1C(=O)O`?
Pf growth 48h: 23%; HCMV inh: -38; Cycloheximide cs: 27*; Pf growth 96h: 14%; Shiga toxin inh: 87*

Results for COc1ccc(CNC(=O)CCc2nc(-c3ccc(OC)cc3)no2)cc1 ?
HCMV inh: 41

How did O=C(N/N=C\CCc1ccccc1)c1ccco1 do in these assays?
Pf growth 48h: -22%; HCMV inh: -18; Cycloheximide cs: 38*; Pf growth 96h: inconclusive; Shiga toxin inh: 50*

Results for Cc1cc2ccccn2c1C(=O)Nc1ccc(Cl)cc1 ?
Pf growth 48h: 152%; HCMV inh: -19; Cycloheximide cs: 18*; Pf growth 96h: 158%; Shiga toxin inh: 73*

Results for CCC(=O)C1=C(c2ccc(Cl)cc2)N(C(=O)CC)n2c(C)nnc2S1 ?
HCMV inh: -99*

How did Cc1cc(C)n(C(=O)c2cc3ccccc3c(=O)o2)n1 do in these assays?
Pf growth 48h: 39%; HCMV inh: -27; Cycloheximide cs: -2; Pf growth 96h: -24%; Shiga toxin inh: -9

What do the screens show for `CCN(CC)c1cc(C(F)(F)F)nc(-c2ccccn2)n1`?
Pf growth 48h: inconclusive; HCMV inh: -19; Cycloheximide cs: -1; Pf growth 96h: inconclusive; Shiga toxin inh: -12

Results for COc1cc(C(=O)NCC(=O)N2CCN(S(=O)(=O)c3cc(C)ccc3C)CC2)cc(OC)c1OC ?
Pf growth 48h: inconclusive; HCMV inh: inconclusive; Cycloheximide cs: -2; Pf growth 96h: inconclusive; Shiga toxin inh: -4
